Inconclusive results are not listed. Entries that show only a call come without a potency. Active and inactive are the calls of the source. The call rests on the fitted dose curve; in most records, active means well fitted cell-killing curve with a large enough effect; inconclusive means small, poorly fitted or top-dose-only effect; inactive means no such curve, though single readings can be large or run the other way.
Test: qHTS of pediatric cancer cell lines to identify multiple opportunities for drug repurposing: Primary screen for NB1643 cells (AID 1347099); further: nearly all actives have a fitted effect of over 50% in size
Settings: NB1643 neuroblastoma viability, CellTiter-Glo luminescence, 48 h; series mostly up to 46 µM
Procedure, shortened: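 ATP-based luminescence (CellTiter-Glo) quantifies viability after a 48-hour exposure. Compounds are dosed across 8 or 11 final concentrations; DMSO and 2.3 µM bortezomib serve as controls.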
Potency means the concentration at half of the fitted maximal effect.

SMILES	Potency
C[N+]1(CC2COC(c3ccccc3)(C3CCCCC3)O2)CCCCC1 (stereo unspecified)	inactive
C=C[C@H]1CN2CC[C@H]1C[C@H]2[C@H](O)c1ccnc2ccc(OC)cc12	inactive
CN(C)C(=O)Nc1ccc(Cl)c(Cl)c1	inactive
C[C@@H](O)[C@H]1C(=O)N2C(C(=O)O)=C(S[C@@H]3CN[C@H](CNS(N)(=O)=O)C3)[C@H](C)[C@H]12	inactive
CCOCCn1c(N2CCCN(C)CC2)nc2ccccc21	inactive
N#C/C(=C1\SCC(c2ccccc2Cl)S1)n1ccnc1 (stereo unspecified)	inactive
Cc1ccc(O)c([C@H](CCN(C(C)C)C(C)C)c2ccccc2)c1	inactive
CCCCC(CC)COC(=O)c1ccc(N(C)C)cc1 (stereo unspecified)	inactive
N#CCC(=O)NN	inactive
Cc1cc(NS(=O)(=O)c2ccc(N)cc2)nc(C)n1	inactive
COc1cc(N)c(Cl)cc1C(=O)NC1CCN(Cc2ccccc2)CC1	inactive
CCCCN=C(N)N=C(N)N	inactive
CC(C)Cc1ccc(CC(=O)O)cc1	inactive
Oc1c(Cl)cc(Cl)c(Cl)c1Cc1c(O)c(Cl)cc(Cl)c1Cl	5.96 µM (active)
CCN(CC)CCOc1ccccc1C(=O)CCc1ccccc1	inactive
CC(C)n1c(/C=C/[C@@H](O)C[C@@H](O)CC(=O)O)c(-c2ccc(F)cc2)c2ccccc21	10.6 µM (active)
CC(=O)Nc1ccc(S(=O)(=O)Nc2ccc([N+](=O)[O-])cc2)cc1	inactive
Cc1c[nH]c2ccccc12	inactive

SMILES	Potency
CCCCCCCCOc1ccc(C(=O)c2ccccc2)c(O)c1	inactive
Nc1nc(-c2ccccc2)c(Br)c(=O)[nH]1	inactive
OC(C#CCN1CCCC1)(c1ccccc1)c1ccccc1	inactive
Nc1ccc(S(=O)(=O)NCc2ccccc2)cc1	inactive
CC(C)Nc1cccnc1N1CCN(C(=O)c2cc3cc(NS(C)(=O)=O)ccc3[nH]2)CC1	inactive
NS(=O)(=O)c1cc2c(cc1Cl)NC(CC1CCCC1)NS2(=O)=O (stereo unspecified)	inactive
C=C1c2cccc(O)c2C(O)=C2C(=O)[C@]3(O)C(O)=C(C(N)=O)C(=O)[C@@H](N(C)C)[C@@H]3[C@@H](O)[C@H]12	inactive
Cc1cc(CC(=O)O)c(C)n1-c1ccc(Cl)cc1	inactive
CO[C@]12C[C@@H](COC(=O)c3cncc(Br)c3)CN(C)[C@@H]1Cc1cn(C)c3cccc2c13	inactive
O=C(NC1CCN(CCc2c[nH]c3ccccc23)CC1)c1ccccc1	inactive
Clc1cccc(C(c2ccc3nc[nH]c3c2)n2ccnc2)c1 (stereo unspecified)	inactive
Cc1c(-c2ccccc2)oc2c(C(=O)OCCN3CCCCC3)cccc2c1=O	inactive
O=C(O)C(Cc1cc(I)c(O)c(I)c1)c1ccccc1 (stereo unspecified)	inactive
CC(C)(C)NCC(O)COc1cccc2c1C[C@H](O)[C@H](O)C2 (stereo partly specified)	inactive
Cc1nc(-c2ccc(Cl)cc2)oc1COC(C)(C)C(=O)O	inactive
NCc1ccccc1Sc1ccccc1CO	inactive
C[N+]1(C)CCC(=C(c2ccccc2)c2ccccc2)CC1	inactive
CCO[C@@H]1O[C@H](C(COCc2ccccc2)OCc2ccccc2)[C@H](OCc2ccccc2)[C@H]1O (stereo partly specified)	inactive

Source: PubChem BioAssay (NCATS)
